Screening data (PubChem BioAssay)
A selection: hits, their analogues and other compounds. The true share with any hit is near 1.3%.
GC-B act: GC-B (human) receptor activation | P20594 | activation, % at 10 µM | 0.11% of 370,000 active | HEK293-GC-B cells, CNP EC30, cGMP TR-FRET; 0% at EC30 CNP, 100% saturating CNP;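 active = activation at 10 µM reaching about 35% in either raw or pattern-adjusted values, limit read from the data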
ADAM17 inh: inhibits human ADAM17. recombinant ADAM17, EDANS/DABCYL FRET peptide cleavage. inhibition, % at 6.95 µM. 0.83% of 370,000 active. P78536;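 active = inhibition above the mean of compounds lying between control limits plus 3 SD, set per campaign, cut at about 8.5% in these data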
Target sequence (P78536 215-824 limits assumed): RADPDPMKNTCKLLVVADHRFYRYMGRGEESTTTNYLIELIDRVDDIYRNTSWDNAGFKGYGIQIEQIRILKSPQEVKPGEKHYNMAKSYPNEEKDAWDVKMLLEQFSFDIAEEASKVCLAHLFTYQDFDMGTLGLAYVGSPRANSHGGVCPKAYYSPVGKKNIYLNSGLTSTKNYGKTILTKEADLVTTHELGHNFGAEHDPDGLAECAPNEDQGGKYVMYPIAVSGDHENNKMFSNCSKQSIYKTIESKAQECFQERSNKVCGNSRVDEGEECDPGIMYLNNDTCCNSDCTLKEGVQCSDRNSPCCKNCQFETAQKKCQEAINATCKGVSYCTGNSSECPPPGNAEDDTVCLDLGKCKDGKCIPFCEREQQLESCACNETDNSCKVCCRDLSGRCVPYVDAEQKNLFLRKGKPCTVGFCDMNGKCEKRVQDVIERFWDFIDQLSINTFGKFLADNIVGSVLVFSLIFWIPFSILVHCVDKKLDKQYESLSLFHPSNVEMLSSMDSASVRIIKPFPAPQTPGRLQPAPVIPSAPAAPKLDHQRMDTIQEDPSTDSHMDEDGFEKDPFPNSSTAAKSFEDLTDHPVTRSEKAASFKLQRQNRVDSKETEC
NPR1 activator: GC-A (human) enzyme activation | HEK293 GC-A cells, cGMP TR-FRET, EC30 ANP; 0% at EC30 ANP, 100% saturating ANP | activation, % at 10 µM | 0.14% of 370,000 active; in the data active = activation above about 40%
ADAM10 inh: inhibits human ADAM10 | O14672 | recombinant ADAM10, EDANS/DABCYL FRET peptide cleavage, 3 h | inhibition, % at 7 µM | 0.62% of 370,000 active;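 active = inhibition above a per-campaign cutoff equal to the mean of compounds falling between control-based bounds plus 3 SD, cut at about 20% in these data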
ADAM10 confirm: confirmation of inhibitors of human ADAM10; ADAM10 QFRET peptide cleavage, EDANS fluorescence; inhibition, % at 6.95 µM; AID 743208; 1% of 2,100 active; shares compounds with ADAM10 inh;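 active = inhibition above about 20% chosen separately for each screening run, limit read from the data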
ADAM17 counter: counter-screen for ADAM10 exosite inhibitors: inhibitors of human ADAM17. shares compounds with ADAM10 inh. ADAM17 QFRET peptide cleavage, EDANS fluorescence. inhibition, % at 6.95 µM. 0.5% of 2,100 active;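 active = mean triplicate inhibition above the solvent-only control wells' mean plus 3 SD, cut at about 12% in these data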
Hits are given with their value; 0 = inactive; - = no result shown.

SMILES | GC-B act | ADAM17 inh | NPR1 activator | ADAM10 inh | ADAM10 confirm | ADAM17 counter
O=C(NC1CC[C@@]23CCCN2C(=O)CCC[C@H]3C1)c1ccccc1 (some centres undefined) | 0 | 0 | 0 | 0 | - | -
COc1ccc(C2CC(c3ccccc3)=NN2S(=O)(=O)c2ccc(C)cc2)c(OC)c1 (centres undefined) | 0 | 0 | 0 | 23 | 0 | 0
COc1ccc(NC(=O)C2(C)Cc3c(-c4ccccc4)ccnc3O2)cn1 (centres undefined) | 0 | 0 | 0 | 0 | - | -
Cc1cccc(OCCNC(=O)c2ccc(Oc3ccc(C(F)(F)F)cc3[N+](=O)[O-])cc2)c1 | - | 0 | - | 26 | 0 | 0
C=CCN(C(=O)Cn1c(C(=O)OC)cc2oc(C)cc21)c1ccccc1 | 0 | 0 | 0 | 82 | 0 | 0
COCCCNC(=O)C[C@H]1C[C@@]2(C(=O)OC)C(=C[C@H](C(C)(C)C)O[C@@H]2C)N(Cc2cccc3ccccc23)C1=O | 0 | 0 | 0 | 0 | - | -
O=C(COc1ccc([N+](=O)[O-])cc1)N(Cc1cccs1)C1CCS(=O)(=O)C1 (centres undefined) | 0 | 0 | 0 | 0 | - | -
CC(Nc1nc(-c2ccccc2)nc2ccccc12)c1ccccc1 (centres undefined) | 0 | 11 | 0 | 29 | 0 | 0
CC(C)NC(=O)c1c(CSc2ccccc2)noc1C(=O)NCc1ccccc1 | 0 | 0 | 0 | 81 | 0 | 0
COc1cc2c(cc1OC)C(c1ccccc1F)NCC2 (centres undefined) | 0 | 0 | 0 | 0 | - | -
COc1ccccc1C(=O)NCCOc1ccc(C)c(C)c1 | 0 | 0 | 0 | 0 | - | -
CC1=C(C(=O)N(C)C)CC(CC(=O)NC(c2ccccc2)c2ccccc2)C(=O)N1Cc1ccc(C(C)(C)C)cc1 (centres undefined) | 0 | 0 | 0 | 0 | - | -
Cc1c(Cl)cccc1NC(=O)CNC(=O)Cc1c[nH]c2ccccc12 | 0 | 0 | 0 | 33 | 0 | 0
COc1ccccc1CCC(=O)Nc1cccc(S(=O)(=O)N2CCCCCC2)c1 | 0 | 0 | 0 | 23 | 0 | 0
CCOc1ccc(-n2c(SCC(=O)Nc3ccccc3-c3ccccc3)nnc2-c2cccs2)cc1 | 0 | 0 | 0 | 0 | - | -
CN(C)CCCN1c2ccc([N+](=O)[O-])cc2CCc2cc([N+](=O)[O-])ccc21 | 0 | 0 | 0 | 23 | 0 | 0
CCCCCC[C@H](CN(CCCC)S(C)(=O)=O)c1ccccc1 | 0 | 0 | 0 | 0 | - | -
N#Cc1ccc(CN2CCN(C(=O)C3CC(=O)N(c4ccccc4F)C3)CC2)cc1 (centres undefined) | 0 | 0 | 0 | 0 | - | -
C#CCN(C[C@@H]1[C@@H](OC(=O)NC2CC2)[C@@H](OC(=O)NC2CC2)Cn2c(=O)n(CCCCCC)c(=O)n21)S(=O)(=O)c1ccc(C)cc1 | 0 | 0 | 0 | 0 | - | -
COC(C(=O)Nc1ccc(S(=O)(=O)Nc2cccc3ccccc23)cc1)c1ccccc1 (centres undefined) | 0 | 0 | 0 | 21 | 0 | 0
CCCCn1c(=O)[nH]c(=O)c2c1nc(-c1ccc(-c3ccccc3Br)o1)n2CCOC | 0 | 0 | 0 | 0 | - | -
O=C(CSc1nc(O)cc(=O)[nH]1)N1c2ccccc2Sc2ccccc21 | 0 | 0 | 0 | 0 | - | -
O=C(O)Cn1nnnc1SCC(=O)Nc1ccc(OC(F)(F)F)cc1 | 0 | 0 | 0 | 82 | 0 | 0
COC(=O)C1=C(C)N(Cc2ccccc2C(F)(F)F)C(=NCc2ccc3c(c2)OCO3)NC1c1ccccc1 (centres undefined) | 0 | 0 | 0 | 0 | - | -
Cc1ccnc(NS(=O)(=O)c2cccc3nsnc23)c1 | 0 | 0 | 0 | 20 | 0 | 0
SMILES | GC-B act | ADAM17 inh | NPR1 activator | ADAM10 inh | ADAM10 confirm | ADAM17 counter
CC(C)(C)OC(=O)NCc1ccc(CNC(=O)c2nc[nH]c2C(=O)NCc2ccccc2)cc1 | 0 | 0 | 0 | 21 | 0 | 0
CCN(CC)S(=O)(=O)c1cccc(NC(=O)C2SC(=Nc3ccc(C)cc3C)C(C(=O)NC(C)COC)=C2N)c1 (centres undefined) | 0 | 0 | 0 | 20 | 0 | 0
Cc1occc1C(=O)N/N=C/c1ccc(OCc2ccccc2)cc1 | 0 | 0 | 0 | 21 | 0 | 0
Cc1cc(C)c(C)c(S(=O)(=O)Nc2ccc3cn[nH]c3c2)c1C | 0 | 0 | 0 | 99 | 0 | 0
Cc1cc(Nc2ccccc2)n(-c2nc3ccccc3[nH]2)n1 | 0 | 0 | 0 | 21 | 0 | 0
Nc1ccn([C@@H]2O[C@H](C(=O)NCC(F)(F)F)[C@@H](O)[C@H]2O)c(=O)n1 | 0 | 0 | 0 | 0 | - | -
O=C(O)c1ccc([N+](=O)[O-])c(CS(=O)(=O)c2ccccc2)c1 | 0 | 0 | 0 | 0 | - | -
O=C(N/C=N/OCc1ccc(Cl)cc1Cl)NOCc1ncc(C(F)(F)F)cc1Cl | 0 | 11 | 0 | 20 | 0 | 0
Cc1cc(S(=O)(=O)NCC(c2ccccc2)c2ccccc2)ccc1-n1cnnn1 | 0 | 0 | 0 | 20 | 0 | 0
O=C(NCCN1CCOCC1)c1ccc2c(c1)N(Cc1ccccc1)C(=O)CS2 | 0 | 0 | 0 | 0 | - | -
CSCCC(NC(=O)CCNC(=O)c1ccccc1Cl)c1nc2ccccc2[nH]1 (centres undefined) | 0 | 0 | 0 | 0 | - | -
C/C(=N/NC(=O)c1ccc(C)s1)c1ccncc1 | 0 | 0 | 0 | 21 | 0 | 0
OC(c1ccc(Cl)c(F)c1)c1ncc(-c2ccc(Cl)cc2)[nH]1 (centres undefined) | 0 | 0 | 0 | 20 | 0 | 0
CCC(C(=O)NC1CCCCC1)N(Cc1cccs1)C(=O)CCC(=O)Nc1cc(C)on1 (centres undefined) | 0 | 0 | 0 | 0 | - | -
CC(=O)N(C)c1ccc(NC(=O)C(Sc2ccccc2)c2ccccc2)cc1 (centres undefined) | 0 | 0 | 0 | 0 | - | -
Cc1c(C)c2ccc(OCC(=O)NCCCn3ccnc3)cc2oc1=O | 0 | 0 | 0 | 0 | - | -
COc1cc(CNn2c(C)n[nH]c2=S)cc(Cl)c1OCc1ccccc1 | 0 | 0 | 0 | 28 | 0 | 0
CCOC(=O)COc1ccc(C(C)c2ccc(NC(=O)OC(C)(C)C)cc2)cc1 (centres undefined) | 0 | 0 | 0 | 21 | 0 | 0
Cc1nnc(SCC(=O)N(Cc2ccccc2)C(C)(C)C)[nH]c1=O | 0 | 0 | 0 | 0 | - | -
O=C(C1CC1)N1N=C(c2cccc(Br)c2)CC1(O)C(F)(F)F (centres undefined) | 0 | 0 | 0 | 81 | 0 | 0
Cc1ccc(S(=O)(=O)N2CCCCC2)cc1C(=O)N1CCCCCC1 | 0 | 0 | 0 | 0 | - | -
CC(C)(C)OC(=O)C1[C@H](O)C=CC[C@H]1S(=O)c1ccccc1 (some centres undefined) | 0 | 0 | 0 | 0 | - | -
O=C1c2[nH]nc(-c3ccccc3O)c2C(c2cccc(Cl)c2)N1Cc1ccco1 (centres undefined) | 0 | 0 | 0 | 29 | 0 | 0
COc1ccccc1NC(=S)NCCC(c1ccccc1)c1ccccc1 | 0 | 0 | 0 | 0 | - | -
Cc1cccc(C)c1NC(=O)CNC(=O)Cc1c[nH]c2ccccc12 | 0 | 0 | 0 | 0 | - | -
